Structures can show the parent of a compound that is named as a salt. ± gives the standard deviation of the averaged measurements.
Assays:
Experiment in all cases: growth (OD600 after 10 h); higher = more growth (less inhibition)
[1] = system: E. coli TESEC Alr+ wild-type control; conditions: compound 0.1 mM; raw OD600 reference: median of DMSO wells 0.241, cell-free background 0.041
Experimental: (§1)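 TESEC Mtb Alr E. coli, or the Alr+ wild-type control, in 384-well plates with Prestwick library compounds at 0.1 mM and 1% DMSO, across arabinose induction levels of 1E3 to 1E7 nM. Growth is read as OD600 after 10 h at 37 °C in triplicate biological replicates.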

E. coli TESEC Mtb Alr [2] = conditions: compound 0.1 mM
Experimental: as §1

E. coli TESEC Mtb Asd = conditions: compound 0.1 mM
Experimental: (§2)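 TESEC E. coli strains in which the native enzyme is deleted and replaced by arabinose-inducible Mtb Asd, DapB, CysH or TrpD, each grown in its selective medium. Strains were screened against the Prestwick library at 0.1 mM and 1% DMSO in 384-well format at low and high arabinose induction. Growth is read as OD600 after 10 h in triplicate.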

E. coli TESEC Mtb DapB = conditions: compound 0.1 mM
Experimental: as §2

[3] = system: E. coli TESEC Alr+ wild-type control; conditions: compound 0.1 mM; raw OD600 reference: median of DMSO wells 0.49, cell-free background 0.052
Experimental: (§3)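 TESEC Mtb Alr E. coli (ΔaraC ΔtolC ΔentC Δalr ΔdadX, arabinose-inducible Mtb Alr) or the Alr+ wild-type control strain, grown in defined M9-fructose medium without D-alanine in 96-well plates with Prestwick library compounds at 0.1 mM and 1% DMSO. Low Alr induction is 0.1 µM arabinose and high induction is 10 mM arabinose.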

E. coli TESEC Mtb Alr [4] = conditions: compound 0.1 mM; remark: listed apart in the source
Experimental: as §3

[5] = arabinose 1000 nM, raw OD600 reference: median of DMSO wells 0.294, cell-free background 0.041
[6] = arabinose 10000 nM, raw OD600 reference: median of DMSO wells 0.264, cell-free background 0.041
[7] = arabinose 100000 nM, raw OD600 reference: median of DMSO wells 0.201, cell-free background 0.041
[8] = arabinose 1000000 nM, raw OD600 reference: median of DMSO wells 0.193, cell-free background 0.041
[9] = arabinose 10000000 nM, raw OD600 reference: median of DMSO wells 0.146, cell-free background 0.041
[10] = arabinose induction (level): High, raw OD600 reference: median of DMSO wells 0.331, cell-free background 0.041
[11] = arabinose induction (level): Low, raw OD600 reference: median of DMSO wells 0.417, cell-free background 0.041
[12] = arabinose induction (level): High, raw OD600 reference: median of DMSO wells […], cell-free background 0.041
[13] = arabinose induction (level): Low, raw OD600 reference: median of DMSO wells 0.227, cell-free background 0.041
[14] = arabinose 100 nM, raw OD600 reference: median of DMSO wells 0.413, cell-free background 0.052
[15] = arabinose 10000000 nM, raw OD600 reference: median of DMSO wells […], cell-free background 0.052

SMILES	growth [1]	growth (E. coli TESEC Mtb Alr [2]; [5])	growth (E. coli TESEC Mtb Alr [2]; [6])	growth (E. coli TESEC Mtb Alr [2]; [7])	growth (E. coli TESEC Mtb Alr [2]; [8])	growth (E. coli TESEC Mtb Alr [2]; [9])	growth (E. coli TESEC Mtb Asd; [10])	growth (E. coli TESEC Mtb Asd; [11])	growth (E. coli TESEC Mtb DapB; [12])	growth (E. coli TESEC Mtb DapB; [13])	growth [3]	growth (E. coli TESEC Mtb Alr [4]; [14])	growth (E. coli TESEC Mtb Alr [4]; [15])
O=C(c1ccc(F)cc1)C1CCN(CCn2c(=O)[nH]c3ccccc3c2=O)CC1 [Ketanserin tartrate hydrate]	0.183 ± 0.0037	0.251 ± 0.0083	0.27 ± 0.0047	0.221 ± 0.033	0.132 ± 0.0046	0.17 ± 0.0079	0.243 ± 0.075	0.393 ± 0.039	0.203 ± 0.02	0.251 ± 0.056	0.491 ± 0.043	0.407 ± 0.011	0.2801 ± 0.002
CC(COc1ccccc1)N(CCCl)Cc1ccccc1 (stereo not drawn) [Phenoxybenzamine hydrochloride]	0.0435 ± 0.0034	0.149 ± 0.01	0.0397 ± 0.0001	0.121 ± 0.0026	0.03927 ± 0.00029	0.0621 ± 0.00078	0.199 ± 0.018	0.261 ± 0.053	0.175 ± 0.013	0.228 ± 0.011	0.673 ± 0.025	0.396 ± 0.0062	0.0624 ± 0.018
COc1ccc(C2CNC(=O)C2)cc1OC1CCCC1 (stereo not drawn) [Rolipram]	0.209 ± 0.0078	0.275 ± 0.012	0.29 ± 0.0047	0.177 ± 0.0086	0.198 ± 0.012	0.14 ± 0.0022	0.373 ± 0.044	0.425 ± 0.047	0.211 ± 0.0056	0.217 ± 0.0081	0.623 ± 0.011	0.4 ± 0.013	0.311 ± 0.019
CCCc1ncc(C[n+]2ccccc2C)c(N)n1 [Amprolium hydrochloride]	0.245 ± 0.0098	0.284 ± 0.029	0.2572 ± 0.0021	0.207 ± 0.027	0.18 ± 0.0063	0.142 ± 0.0046	0.359 ± 0.016	0.386 ± 0.0088	0.187 ± 0.0079	0.228 ± 0.05	0.497 ± 0.041	0.407 ± 0.016	0.376 ± 0.028
CCCNC(C)C(=O)Nc1c(C)csc1C(=O)OC (stereo not drawn) [Articaine hydrochloride]	0.249 ± 0.0025	0.3163 ± 0.0008	0.266 ± 0.0049	0.213 ± 0.013	0.162 ± 0.0036	0.147 ± 0.0054	0.257 ± 0.064	0.442 ± 0.02	0.205 ± 0.016	0.236 ± 0.043	0.47 ± 0.023	0.407 ± 0.015	0.316 ± 0.021
NCCc1c[nH]cn1 [Histamine dihydrochloride]	0.24 ± 0.012	0.2947 ± 0.0029	0.258 ± 0.0056	0.192 ± 0.019	0.192 ± 0.011	0.139 ± 0.003	0.303 ± 0.062	0.403 ± 0.011	0.193 ± 0.015	0.23 ± 0.0077	0.501 ± 0.067	0.42 ± 0.011	0.312 ± 0.0092
CCCC(CCC)C(=O)O [Valproic acid]	0.241 ± 0.0026	0.293 ± 0.0086	0.2722 ± 0.00032	0.22 ± 0.02	0.22 ± 0.0036	0.137 ± 0.0016	0.416 ± 0.018	0.404 ± 0.047	0.202 ± 0.011	0.246 ± 0.0077	0.478 ± 0.035	0.41 ± 0.01	0.358 ± 0.022
C[C@H]1[C@H](NC(=O)/C(=N\OC(C)(C)C(=O)O)c2csc(N)n2)C(=O)N1S(=O)(=O)O [Aztreonam]	0.161 ± 0.011	0.0624 ± 0.0045	0.0463 ± 0.0008	0.136 ± 0.014	0.177 ± 0.005	0.172 ± 0.0037	0.161 ± 0.009	0.11 ± 0.0038	0.188 ± 0.0055	0.186 ± 0.026	0.385 ± 0.016	0.0511 ± 0.0047	0.277 ± 0.016
CCN1CCN(c2cc3c(cc2F)c(=O)c(C(=O)O)cn3C2CC2)CC1 [Enrofloxacin]	0.04133 ± 0.00021	0.0446 ± 0.0089	0.0393 ± 0.00035	0.0406 ± 0.0012	0.0391 ± 0.0002	0.0419 ± 0.0033	0.0465 ± 0.0016	0.0466 ± 0.0016	0.0496 ± 0.00083	0.0487 ± 0.0006	0.0543 ± 0.0025	0.05387 ± 0.00035	0.0522 ± 0.001
C[C@H](CCC(=O)O)[C@H]1CC[C@H]2[C@@H]3C(=O)C[C@@H]4CC(=O)CC[C@]4(C)[C@H]3CC(=O)[C@]12C [Dehydrocholic acid]	0.252 ± 0.0042	0.252 ± 0.062	0.25 ± 0.012	0.186 ± 0.022	0.183 ± 0.0057	0.138 ± 0.0079	0.329 ± 0.068	0.33 ± 0.07	0.196 ± 0.0059	0.236 ± 0.04	0.569 ± 0.034	0.406 ± 0.0045	0.3 ± 0.0058
Nc1ccn([C@@H]2O[C@H](CO)[C@@H](O)[C@@H]2O)c(=O)n1 [Cytarabine]	0.24 ± 0.0059	0.307 ± 0.0036	0.247 ± 0.0079	0.214 ± 0.025	0.1685 ± 0.00085	0.171 ± 0.002	0.309 ± 0.032	0.305 ± 0.02	0.224 ± 0.024	0.229 ± 0.026	0.552 ± 0.051	0.406 ± 0.0096	0.31 ± 0.0066
COc1ccccc1OCC(O)CN1CCN(CC(=O)Nc2c(C)cccc2C)CC1 (stereo not drawn) [Ranolazine]	0.207 ± 0.0059	0.309 ± 0.036	0.285 ± 0.0092	0.155 ± 0.012	0.178 ± 0.0088	0.135 ± 0.0073	0.171 ± 0.014	0.342 ± 0.085	0.174 ± 0.023	0.226 ± 0.021	0.471 ± 0.068	0.4233 ± 0.0032	0.301 ± 0.014
C=C1/C(=C\C=C2/CCC[C@]3(C)[C@@H]([C@H](C)CCCC(C)C)CC[C@@H]23)C[C@@H](O)C[C@@H]1O [Alfacalcidol]	0.0884 ± 0.006	0.0977 ± 0.004	0.051 ± 0.0012	0.143 ± 0.018	0.065 ± 0.0018	0.121 ± 0.002	0.219 ± 0.033	0.301 ± 0.066	0.234 ± 0.012	0.226 ± 0.018	0.146 ± 0.0019	0.4206 ± 0.0018	0.149 ± 0.023
CCc1cccc(CC)c1NC(=O)CN(CC(=O)O)CC(=O)O [Etifenin]	0.2457 ± 0.00078	0.295 ± 0.011	0.276 ± 0.0042	0.231 ± 0.012	0.192 ± 0.011	0.146 ± 0.0052	0.29 ± 0.033	0.375 ± 0.09	0.179 ± 0.015	0.196 ± 0.003	0.603 ± 0.11	0.412 ± 0.012	0.338 ± 0.017
Cn1ccnc1S [Methimazole]	0.257 ± 0.0088	0.32 ± 0.018	0.275 ± 0.0076	0.195 ± 0.011	0.191 ± 0.0034	0.16 ± 0.0067	0.484 ± 0.0095	0.417 ± 0.096	0.2 ± 0.0098	0.262 ± 0.04	0.57 ± 0.026	0.405 ± 0.014	0.323 ± 0.009
O=S(=O)(O)CCS [Mesna]	0.2377 ± 0.0019	0.282 ± 0.0091	0.28 ± 0.0078	0.193 ± 0.012	0.206 ± 0.016	0.13 ± 0.0052	0.341 ± 0.079	0.371 ± 0.058	0.204 ± 0.009	0.214 ± 0.046	0.513 ± 0.074	0.4246 ± 0.0021	0.337 ± 0.0046

Reference: the supplement of paper PMC9262897, “Low-cost anti-mycobacterial drug discovery using engineered E. coli” (Nature Communications, 2022)
